Data as given in PubChem BioAssay (NCATS).
For part of these data: Entries with a potency or affinity are not part of this list. Active and inactive are the calls of the source.

What was measured:
[1] = Ebola virus entry assay, blue channel fluorescence
[2] = Ebola virus entry assay, ratio channel
[3] = Ebola virus entry assay, green channel fluorescence
[4] = Ebola virus entry assay, reporter ratio channel; AC50: Channel type: primary unless noted; outcome: Channel type: primary unless noted
[5] = Ebola virus entry assay, blue channel (ratio component)
[6] = Ebola virus entry assay, green fluorescence channel
[7] = Ebola virus entry assay, blue channel fluorescence; remark: listed apart in the source
[8] = Ebola virus entry reporter assay, green channel fluorescence
[9] = Ebola virus entry cell assay, ratio channel

Measured: AC50

NP(N)(=O)NC(=O)c1ccc(F)cc1
inactive: [1] | [2] | [3] | [4] | [5]

Cc1nc(N)nc(N)c1-c1ccc(Cl)c(Cl)c1
inactive: [3]
active: [1] 12.6 µM | [2] 28.2 µM | [4] 28.2 µM

CC[C@@H](CO)NC(=O)[C@@H]1C=C2c3cccc4[nH]cc(c34)C[C@H]2N(C)C1
inactive: [3]
active: [1] 7.94 µM | [2] 10 µM | [4] 10 µM

Nc1ccncc1
inactive: [1] | [2] | [3] | [4] | [5]

O=c1[nH]cnc2c1ncn2[C@H]1CC[C@@H](CO)O1
inactive: [6] | [3] | [7] | [4] | [5] | [8] | [9]

CC/C=C(\C(=O)N[C@@H]1C(=O)N2C(C(=O)OCOC(=O)C(C)(C)C)=C(COC(N)=O)CS[C@H]12)c1csc(N)n1
inactive: [1] | [2] | [3] | [4] | [5]

COC[C@@H](NC(C)=O)C(=O)NCc1ccccc1
inactive: [1] | [2] | [3] | [4] | [5]

O=C(NC(O)C(Cl)(Cl)Cl)NC(O)C(Cl)(Cl)Cl (stereo not given)
inactive: [1] | [2] | [3] | [4] | [5]

NN=C(N)N
inactive: [1] | [2] | [3] | [4] | [5]

CCCCOCCOCCOCc1cc2c(cc1CCC)OCO2
inactive: [1] | [2] | [3] | [4] | [5]

CN1CC(=O)N/C1=N/C(=O)Nc1cccc(Cl)c1
inactive: [1] | [2] | [3] | [4] | [5]

O=[N+]([O-])c1cc([As](=O)(O)O)ccc1O
inactive: [1] | [2] | [3] | [4] | [5]
